The values that follow come from PubChem BioAssay (NCATS).

Results filed as inconclusive are left out. Where a call stands in place of a potency, no number is given. Values without a mark were called inactive. Calls of active or inactive are those of the source. The call rests on the fitted dose curve; in most records, active means well fitted inhibition curve with a large enough effect; inconclusive means small, poorly fitted or top-dose-only effect; inactive means no such curve, though single readings can be large or run the other way.
Potency means the concentration at half of the fitted maximal effect.

For the assay, the system named is Zika virus NS2B-NS3 protease (linked construct). The assay can be described thus: Primary screen NINDS Rhodamine qHTS for Zika virus inhibitors (AID 1347160). Further: nearly all actives have a fitted effect of over 55% in size. To be noted: purified NS2B-NS3 protease, Rhodamine110 substrate fluorescence; series mostly up to 57.1 µM. The essentials:
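Rhodamine110-peptide cleavage (1.5 µM substrate) by 25 nM linked NS2B-NS3 enzyme at pH 8.0 (Tris, Tween 20), after 15 min RT preincubation with compounds; 15-min fluorescence change normalized to controls and Hill-fitted.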
In the case of `Cc1ccccc1CN1C2=NCCN2C(=O)C2=C1CCN(Cc1ccccc1)C2`, the Potency entry is “inactive”.
For the compound `CC1(C)CC[C@]2(C(=O)O[C@@H]3O[C@H](CO)[C@@H](O)[C@H](O)[C@H]3O)CC[C@]3(C)C(=CCC4[C@@]5(C)C[C@@H](O)[C@H](O)C(C)(C)C5[C@H](O)C[C@]43C)[C@@H]2[C@@H]1O` (some centres undefined), the Potency result is “inactive”.
As for `C=C1CCC2C(C)(C(=O)O)CCCC2(C)C1CCC(C)CC(=O)O` (centres undefined), the Potency result is “inactive”.
Same read-out and setting: the result for `Cc1ccc(S(=O)(=O)Nc2ccccc2N2CCCCC2)s1` reads “inactive”; that for `CC1(C)CCC2(C(=O)OC3OC(CO)C(O)C(O)C3O)CCC3(C)C(=CCC4C5(C)CCC(O)C(C)(C(=O)O)C5CCC43C)C2C1O` (centres undefined), “inactive”.
As to `COc1cc(O)c2c(c1)C1=CC(O)C(O)CC1(C)OC2=O` (centres undefined), the Potency result is “inactive”.
As to `COc1ccc(/C=C/C(=O)O[C@@H]2[C@@H](O)[C@@H](O)[C@H](O[C@@H]3C=C(CO)[C@H]4[C@H](O[C@@H]5O[C@H](CO)[C@@H](O)[C@H](O)[C@H]5O)OC=C[C@H]43)O[C@H]2C)cc1O`, the Potency result was “inactive”.
In the case of `O=S(=O)(NC1CCC(c2cc(F)ccc2F)(S(=O)(=O)c2ccc(Cl)cc2)CC1)C(F)(F)F` (centres undefined), the Potency is 12.6 µM (active).
Regarding `CC1CC[C@]2(C(=O)O)CC[C@]3(C(=O)O)C(=CCC4[C@@]5(C)CC[C@H](OC6OC(C)C(O)C(OC7OC(CO)C(O)C(O)C7O)C6O)C(C)(C)C5CC[C@]43C)C2C1C` (some centres undefined), the Potency result is “inactive”.
As for `CC1CC(O)/C=C/C(O)C(O)CC(=O)Cc2c(Cl)c(O)cc(O)c2C(=O)O1` (centres undefined), the Potency result was “inactive”.
In the case of `O=C(O)c1cc(-c2c(-c3ccccc3)nn3ccccc23)n[nH]c1=O`, the Potency result is “inactive”.
With `COC(=O)[C@@]1(c2ccc(C)cc2)C[C@H]1CN1CCC(O)(c2ccccc2)CC1`, the Potency entry is “inactive”.
Consider `CC(C)(O)c1ccc2c(c1)C(O)C[C@H]1[C@](C)(C(=O)O)CCC[C@]21C` (some centres undefined), for which the Potency entry is “inactive”.
As for `N[C@H]1Cc2ccccc2N(O)C1=O`, the Potency entry is “inactive”.
As for `C=C(C)C1CCC2(C(=O)O[C@@H]3O[C@H](CO[C@@H]4O[C@H](CO)[C@@H](O)[C@H](O)[C@H]4O)[C@@H](O)[C@H](O[C@@H]4O[C@@H](C)[C@H](O)[C@@H](O)[C@H]4O)[C@H]3O)CCC3(C(=O)O)C(CCC4C5(C)CCC(O)C(C)(C)C5CCC43C)C12` (some centres undefined), the Potency result is “inactive”.
Regarding `O=C(c1ccc2nccnc2c1)N1CCCCC1`, the Potency result was “inactive”.
For the compound `CC1(C)CCCC2(C)C=C(C(=O)O)C(O)CC12` (centres undefined), the Potency result is “inactive”.
With `C/C=C/c1ccc2c(c1)[C@@H](C)[C@H](c1ccc(O)cc1)O2`, the Potency entry is “inactive”.
As for `CC(C)=CCC/C(C)=C/CCC1(C)Oc2c(c(O)cc3c2CN(C(CCC(=O)O)C(=O)O)C3=O)CC1O` (centres undefined), the Potency entry was “inactive”.
For `C=C1CCC2C(C)(C)CCC[C@]2(C)[C@H]1C/C=C(\CO)C(=O)C(=O)O` (some centres undefined), the Potency entry is “inactive”.
Same read-out and setting: for `CC(C)C(C(=O)N(C)C(C)C(N)=O)N(C)C(=O)C1CCCN1C(=O)/C=C/C=C/C(O)C(C)O` (centres undefined) the value was “inactive”.
As for `CC1(C)CCCC2(C)C1CC=C1C(=O)OC(O)C12O` (centres undefined), the Potency result is “inactive”.
As to `C=C(C(=O)O)C1CCC2(C)CCC(O)C(=C)C2C1` (centres undefined), the Potency is 8.91 µM (active).
As to `CCCCc1nc2cc(/C=C/C(=O)NO)ccc2n1CCN(CC)CC`, the Potency entry was “inactive”.
As to `CN1CCN(C(=O)c2ccc3cc(CCNc4ncnc5ccc(C#N)cc45)ccc3c2)CC1`, the Potency result was “inactive”.
On the same count and under the same terms, the result for `C=C1C[C@]23C[C@H]1CC[C@H]2[C@@]1(C)CCC[C@@]2(C)C(=O)O[C@@H]([C@@H]3O)[C@@H]12` reads “inactive”.
For `C/C=C/c1ccc(O[C@@H]2O[C@H](CO)[C@@H](O)[C@H](O)[C@H]2O)c(OC)c1`, the Potency entry is “inactive”.
As to `CCCCOC(=O)NC(=O)C1c2ccccc2Oc2ccccc21`, the Potency result is “inactive”.
As to `C=C[C@H]1CN2CC[C@H]1C[C@@H]2C(O)c1ccnc2ccc(OC)cc12` (some centres undefined), the Potency entry is “inactive”.
Turning to `CC(=O)OC1/C(C)=C/C(=O)C(OC(C)=O)C(C)(C)/C=C/C(C)C(=O)C2(OC(C)=O)CC(C)C(OC(=O)c3ccccc3)C12` (centres undefined), the Potency entry was “inactive”.
As for `CC(=O)O[C@@H]1CC(C)=C2[C@H]1[C@H](C)CC[C@H]2/C=C(\C)C(=O)O`, the Potency entry is “inactive”.
With `CC12CCC3c4ccc(O)cc4CCC3C1CC(OC1OC(C(=O)O)C(O)C(O)C1O)C2O` (centres undefined), the Potency entry was “inactive”.
Regarding `CN(C)CC1CCOC1(c1ccccc1)c1ccccc1` (centres undefined), the Potency entry was “inactive”.
As for `COC1CC(OC2CCC3(C)C(=CCC4C3C(OC(C)=O)C(OC(=O)/C=C/c3ccccc3)C3(C)C(C(C)O)CCC43O)C2)OC(C)C1OC1CC(OC)C(OC2OC(C)C(OC3OC(CO)C(O)C(O)C3O)C(OC)C2O)C(C)O1` (centres undefined), the activity change, negative = inhibition is 23.5% [at 10.7 µM].
For the compound `C/C1=C\CC[C@]2(C)O[C@@H]2[C@H](O)[C@H](C(C)C)[C@H](OC(=O)/C=C/c2ccccc2)C1`, the Potency entry was “inactive”.
Consider `COC1CC(O[C@H]2CC[C@@]3(C)C(=CC[C@]4(O)C3[C@H](OC(C)=O)[C@@H](OC(=O)c3ccccc3)[C@]3(C)[C@@H](C(C)=O)CC[C@@]34O)C2)OC(C)C1OC1CC(OC)C(OC2CC(OC)C(OC3OC(C)C(OC4OC(CO)C(O)C(O)C4O)C(OC)C3O)C(C)O2)C(C)O1` (some centres undefined), for which the activity change, negative = inhibition was -1.64% [at 10.7 µM].
Consider `CC(=O)OC1C(O)CC2(C)C(CCC(C)C23Cc2c(O)cc(CO)c(C=O)c2O3)C1(C)C` (centres undefined), for which the Potency result was “inactive”.
`CC(C)CCC[C@@H](C)[C@H]1CC[C@H]2[C@@H]3CC(=O)[C@H]4C[C@@H](O)CC[C@]4(C)[C@H]3CC[C@]12C`: the Potency result is “inactive”.
For the compound `CC(C)(C#N)c1ccc(N2C(=O)OCc3cnc4ccc(-c5cnc6ccccc6c5)cc4c32)cc1`, the Potency entry was “inactive”.
